We go through 101 molecules from PubChem BioAssay AID504329 (Southern Research Specialized Biocontainment Screening …, 2011).

The whole screen tested about 340,000 compounds, of which about 1,000 (0.29%) were called active. Cut-off read from the data, not from the text of the source: inconclusive = inhibition above about 27% without an active follow-up result; inactive = below that. The list is a sample of the results. Entries with a potency or affinity are not part of this list.

This test can be described thus: NS1A inhibition, H1N1 influenza, cell based functional assay (AID 504329). To be noted: percent inhibition, at 12.5 µM, hits give high values.
With `CNC(=O)c1c(C)noc1C`, the inhibition was -6.29% (inactive).

As for `Clc1ccc(SCc2cc(N3CCOCC3)nc(-c3ccccn3)n2)cc1`, the inhibition is -0.35% (inactive).

Turning to `Clc1ccc(SCc2cc(Cl)nc(-c3ccccc3)n2)cc1`, the inhibition was 3.7% (inactive).

For the molecule `COc1ccccc1N/C=C(\C#N)c1nc2ccccc2[nH]1`, the inhibition was 10.7% (inactive).

For `COc1ccc(N/N=C(/N=Nc2nc(C)cc(=O)[nH]2)c2ccccc2)cc1`, the inhibition was 26.3% (inactive).

As for `O=C(/C(=N\Nc1ccc(Br)cc1)Sc1nnnn1-c1ccccc1)c1ccccc1`, the inhibition is 4.24% (inactive).

Take `Cc1cc(=O)[nH]c(N=N/C(=N/Nc2ccc(O)cc2)c2ccccc2)n1`: the inhibition is 13.6% (inactive).

On to `C/C(=N\Nc1ccc(C(=O)O)cc1)c1ccc(Br)cc1`, for which the inhibition is -17.3% (inactive).

`COc1ccc(S(=O)(=O)N2CCOC2CNC(=O)C(=O)NCCc2ccccc2)cc1OC` (stereo unspecified): the inhibition is 2.48% (inactive).

As to `Cc1ccc(C)n1-n1cnc2sc3c(c2c1=O)CCC3`, the inhibition is 0.86% (inactive).

Regarding `COc1ccccc1C(CNC(=O)c1ccc(S(=O)(=O)N2CCCCC2)cc1)N(C)C` (stereo unspecified), the inhibition is -6.72% (inactive).

As to `O=C(O)C(Cc1ccccc1)N=C(NS(=O)(=O)c1ccccc1)c1ccccc1` (stereo unspecified), the inhibition was -1.07% (inactive).

Regarding `Cc1ccc(C)c(S(=O)(=O)N2CCN(Cc3ccc(O)c4ncccc34)CC2)c1`, the inhibition is -17.5% (inactive).

Regarding `Cc1ccc(NCc2ccc(O)c3ncccc23)cc1C`, the inhibition is -2.65% (inactive).

Consider `CCOC(=O)C1CCN(Cc2c(O)ccc3ccccc23)CC1`, for which the inhibition was -4.79% (inactive).

For the molecule `CCOC(=O)C1CCN(Cc2ccc(OC)c(C)c2OC)CC1`, the inhibition was 0.38% (inactive).

Consider `OC1(C#CCN2CCCC2)CCCCC1`, for which the inhibition is -3.16% (inactive).

Regarding `Cc1ccc(F)cc1NC(=O)CSc1nnc(CNC(=O)c2ccco2)n1C`, the inhibition was -10.7% (inactive).

Consider `N#CC(C#N)=C1NC(N)=C(C#N)C(c2ccccc2)=C1C#N`, for which the inhibition was -3.59% (inactive).

Take `CCc1cccc(OCC(=O)N(C)CC(=O)Nc2cccc(F)c2)c1`: the inhibition is -9.68% (inactive).

With `CCN1CCCc2cc(CN(CCN3CCOCC3)C(=O)Nc3ccc(C)c(C)c3)ccc21`, the inhibition was 22.9% (inactive).

Regarding `CCOc1ccc(NC(=O)N(CCN2CCOCC2)Cc2ccc3c(c2)CCCN3CC)cc1`, the inhibition is 16.9% (inactive).

Regarding `O=c1ccc(/C=C/c2ccccc2)nn1Cc1ccc(F)cc1`, the inhibition is 1.19% (inactive).

For the molecule `Cn1c(C(=O)O)cc2cc(Oc3ccccc3)ccc21`, the inhibition is -27.7% (inactive).

With `O=C1CCC(=O)N1OCCOc1ccccc1`, the inhibition is 6.54% (inactive).

For `COc1ccc(/C=C/C(=O)OCC(=O)Nc2cccc(C(C)=O)c2)cc1`, the inhibition was -8.13% (inactive).

With `O=[N+]([O-])c1ccc(CSc2nc3ccccc3o2)cc1`, the inhibition was 11.7% (inactive).

Regarding `O=[N+]([O-])c1ccc(Cl)cc1Sc1nc2ccccc2o1`, the inhibition is 4.69% (inactive).

`CCN(Cc1cnn(C)c1)C(=O)CC1C(=O)NCCN1Cc1cccc(OC)c1OC` (stereo unspecified): the inhibition was -0.14% (inactive).

On to `C[N+]1=C(/C=C/Nc2ccccc2Cl)C(C)(C)c2ccccc21`, for which the inhibition was 3.87% (inactive).

For `C[N+]1=C(/C=C/Nc2ccccc2)C(C)(C)c2ccccc21`, the inhibition is -0.67% (inactive).

Turning to `O=c1c(-c2ccccc2)c(O)cc(-c2ccncc2)n1-c1ccc(Cl)cc1`, the inhibition was 1.22% (inactive).

Turning to `COc1cccc(OC)c1C(=O)Nc1sc2c(c1C(N)=O)CCN(Cc1ccccc1)C2`, the inhibition was 0.91% (inactive).

With `O=[N+]([O-])c1ccc(C[n+]2cccc3ccccc32)cc1`, the inhibition was 2.93% (inactive).

As to `O=[N+]([O-])c1ccc(C[n+]2cccc3c4ccccc4ccc32)cc1`, the inhibition is -5.37% (inactive).

With `O=C1C(NS(=O)(=O)c2cccs2)=C(N2CCN(Cc3ccccc3)CC2)C(=O)c2ccccc21`, the inhibition is 13.7% (inactive).

In the case of `O=C1C(NS(=O)(=O)c2cccs2)=C(N2CCOCC2)C(=O)c2ccccc21`, the inhibition is 10.6% (inactive).

With `O=C1C(NS(=O)(=O)c2cccs2)=C(N2CCN(c3cccc(Cl)c3)CC2)C(=O)c2ccccc21`, the inhibition is 19.4% (inactive).

On to `CN1CCN(C2=C(NS(=O)(=O)c3cccs3)C(=O)c3ccccc3C2=O)CC1`, for which the inhibition is -3.67% (inactive).

For `CCOC(=O)N1CCN(S(=O)(=O)N2CCCC(C(=O)NCc3ccc(OC)cc3)C2)CC1` (stereo unspecified), the inhibition was -1.33% (inactive).

Consider `CCOC(=O)c1cnc2c(OC)cccc2c1N1CCN(c2ccccn2)CC1`, for which the inhibition is 3.27% (inactive).

Turning to `CC(=O)OCCc1c(C)nc2nc[nH]n2c1=O`, the inhibition is -2.62% (inactive).

As for `O=C(Cc1ccc(Cl)cc1)Nc1ccccc1C(=O)Nc1ccc(C(=O)O)cc1`, the inhibition is 9.57% (inactive).

For `O=C1CCN(S(=O)(=O)c2ccccc2)CCN1CCOCc1ccc(Cl)cc1`, the inhibition is -21.7% (inactive).

Take `Cc1ccc(S(=O)(=O)NC(=O)Nc2ccccc2)cc1`: the inhibition was -7.51% (inactive).

Consider `Cc1ccc(S(=O)(=O)NC(=O)Nc2ccc(F)cc2)cc1`, for which the inhibition is -6.14% (inactive).

For the molecule `O=C(CCc1nnc(Cc2ccc(-c3ccccc3)cc2)o1)NCC1CC1`, the inhibition was -11.2% (inactive).

In the case of `COc1ccc(CCN2CC(C(=O)Nc3ccccc3F)CC2=O)cc1OC` (stereo unspecified), the inhibition was -13.5% (inactive).

In the case of `O=C(NCCCn1ccnc1)C(=O)NCC1OCCN1S(=O)(=O)c1ccc(F)cc1` (stereo unspecified), the inhibition is 19.7% (inactive).

For the molecule `O=C(NCCCn1ccnc1)C(=O)NCC1OCCN1S(=O)(=O)c1ccc(Cl)cc1` (stereo unspecified), the inhibition was 13.8% (inactive).

Turning to `Cc1ccc(/C=C/C(=O)NC(C)c2ccccc2)cc1` (stereo unspecified), the inhibition is 2.36% (inactive).

As to `O=C(CSCc1ccc([N+](=O)[O-])cc1)Nc1ccccc1C(=O)O`, the inhibition is -16.2% (inactive).

Regarding `O=[N+]([O-])c1cc(Cl)ccc1N1CCOCC1`, the inhibition was 6.25% (inactive).

Turning to `COc1cc([N+](=O)[O-])c(N2CCOCC2)c([N+](=O)[O-])c1OC`, the inhibition is 3.06% (inactive).

Take `Cc1cccc(OC(=O)n2c(=S)oc3cc(Cl)ccc32)c1`: the inhibition is 1.29% (inactive).

Turning to `CC(C)[C@H](NC(=O)C1CCN(C(=O)[C@@H]2CCCN2)CC1)C(=O)NCc1ccc(F)cc1`, the inhibition was -5.22% (inactive).

For `Cc1ccc(C(=O)NC(=S)/C=C2\N(C)c3ccccc3C2(C)C)cc1`, the inhibition is 5.06% (inactive).

As to `COc1ccccc1C(=O)NC(=S)/C=C1/N(C)c2ccccc2C1(C)C`, the inhibition was 22.9% (inactive).

As to `O=C(COc1cccc(NC(=O)c2cccs2)c1)c1ccc(F)cc1`, the inhibition was -6.64% (inactive).

Consider `Cc1ccccc1C(=O)NNC(=S)NC(=O)c1cccs1`, for which the inhibition is -2.01% (inactive).

Turning to `COc1ccccc1C(=O)NNC(=S)NC(=O)c1cccs1`, the inhibition was 8.16% (inactive).

On to `O=C(NC(=S)NNC(=O)c1ccco1)c1ccc(F)cc1`, for which the inhibition was 9.62% (inactive).

In the case of `Cc1onc(-c2ccccc2)c1C(=O)NC(=S)NNC(=O)c1ccc(O)cc1`, the inhibition was 22% (inactive).

Consider `Cc1onc(-c2ccccc2)c1C(=O)NC(=S)NNC(=O)c1ccccc1O`, for which the inhibition was 20.2% (inactive).

As for `COc1ccc(C(=O)NC(=S)NNC(=O)c2ccccc2O)cc1`, the inhibition is 0.2% (inactive).

With `O=C(NC(=S)NNC(=O)c1cc2ccccc2cc1O)c1ccco1`, the inhibition was 12.9% (inactive).

`O=C(NNC(=O)c1ccccc1O)c1ccco1`: the inhibition is -15.8% (inactive).

For the molecule `O=C(c1ccc([N+](=O)[O-])cc1)N(c1ccccn1)c1ccccn1`, the inhibition was 2.4% (inactive).

For the molecule `Cc1ccc(NC(=O)c2cccc(NC(=O)/C=C/c3ccco3)c2)cc1C`, the inhibition is -4.7% (inactive).

`Cc1cccc(-c2ccc3ncnc(NCc4cccs4)c3c2)c1`: the inhibition was -11% (inactive).

As for `O=C(O)c1cc2ccccc2n1-c1ccccc1`, the inhibition is 16.9% (inactive).

Take `CN(C)N=C1c2cc(S(=O)(=O)N3CCOCC3)ccc2-c2ccc(S(=O)(=O)N3CCOCC3)cc21`: the inhibition is 19.5% (inactive).

As to `O=C(CCN1C(=O)/C(=C/c2ccccc2Cl)SC1=S)Nc1cccnc1`, the inhibition is -1.44% (inactive).

Turning to `O=C(CCN1C(=O)c2ccccc2S1(=O)=O)N1CCN(c2ccccc2F)CC1`, the inhibition is -1.99% (inactive).

In the case of `O=C(NC(=S)NNC(=O)c1ccccc1O)c1ccc([N+](=O)[O-])cc1`, the inhibition is 1.41% (inactive).

For `O=C(NNC(=S)NC(=O)c1ccccc1)c1cccnc1`, the inhibition is 4.4% (inactive).

For the molecule `Cc1ccc(C(=O)NC(=S)NNC(=O)c2ccccc2O)cc1`, the inhibition is 34.2% (inactive).

In the case of `O=C(NNC(=S)NC(=O)c1ccccc1)c1cccc([N+](=O)[O-])c1`, the inhibition was -20.7% (inactive).

Regarding `Cc1ccccc1C(=O)NNC(=S)NC(=O)c1cccnc1`, the inhibition is 2.35% (inactive).

For the molecule `Cc1ccccc1C(=O)NNC(=S)NC(=O)c1ccccc1`, the inhibition was -4.23% (inactive).

Turning to `Cc1ccc(-n2c(CNc3ccc(F)cc3)nnc2SCC(N)=O)cc1`, the inhibition is 6.65% (inactive).

On to `Cc1cccc(NS(=O)(=O)c2cccc(C(=O)N3CCN(C/C=C/c4ccccc4)CC3)c2)c1`, for which the inhibition is -7.79% (inactive).

With `CCN(c1ccccc1)S(=O)(=O)c1ccc2c(c1)CCCN2C(C)=O`, the inhibition is 5.4% (inactive).

As to `CC(=O)CCCC(NS(=O)(=O)CCC(Cl)(Cl)Cl)c1ccccc1` (stereo unspecified), the inhibition is 1.88% (inactive).

`Oc1ccccc1C=NCCN=Cc1ccccc1O`: the inhibition is 18.6% (inactive).

As to `Oc1ccccc1C=NCCCCCCN=Cc1ccccc1O`, the inhibition was -8.96% (inactive).

As for `COc1cccc(CN(C)C(=O)c2ccc(OCC(=O)N3CCOCC3)c(OC)c2)c1`, the inhibition is -6.73% (inactive).

Turning to `COc1ccccc1OCc1nc2ccccc2[nH]1`, the inhibition was 1.78% (inactive).

For `CCOC(=O)c1nc(Nc2ccc(Nc3ccccc3)cc2)c2ccccc2n1`, the inhibition was 10.9% (inactive).

As to `CCOC(=O)c1nc(Nc2ccc(N3CCOCC3)cc2)c2ccccc2n1`, the inhibition was -12.1% (inactive).

Take `CCCCCC(=O)Nc1ccc(S(=O)(=O)Nc2nccc(C)n2)cc1`: the inhibition was -0.66% (inactive).

For the molecule `Cc1ccc2nc(C)cc(N3CCOCC3)c2c1`, the inhibition was -16.8% (inactive).

For the molecule `Cc1csc(NC(=O)CSc2nnc(NC(=O)C3CC(=O)N(c4ccccc4)C3)s2)n1` (stereo unspecified), the inhibition is -4.67% (inactive).

Regarding `Cc1csc(NC(=O)CSc2ccc(-c3ccccc3)nn2)n1`, the inhibition was -3.27% (inactive).

For the molecule `COc1ccc(C)cc1NC(=O)CSc1ccc(-c2cccnc2)nn1`, the inhibition was -8.69% (inactive).

For `Cc1ccccc1NC(=O)CSc1ccc(-c2ccccn2)nn1`, the inhibition is 12.1% (inactive).

With `COc1ccc(NC(=O)CSc2ccc(-c3ccccn3)nn2)cc1OC`, the inhibition is 1.4% (inactive).

Turning to `Cc1nnc(NC(=O)CSc2ccc3nnc(-c4ccccn4)n3n2)s1`, the inhibition was 15.4% (inactive).

As to `O=C(CSc1ccc2nnc(-c3ccncc3)n2n1)Nc1nccs1`, the inhibition was -1.97% (inactive).

On to `Cc1ccc(NC(=O)CSc2ccc(-c3ccccn3)nn2)c(C)c1`, for which the inhibition was 3.42% (inactive).

For `O=C(CSc1ccc(-c2ccccn2)nn1)Nc1nccs1`, the inhibition was 4.83% (inactive).
